Efflux pump mplx: antifungal efflux pump inhibition, Nile Red retention; inhibition, % at 10 µM; hit rate 0.44% among 330,000; S. cerevisiae Candida pump triplex;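 active = plate passing quality check with inhibition over a set limit, or well fluorescence over plate mean plus 4 SD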;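 note: Nile Red retained in pooled yeast measured as flow cytometry median fluorescence; 0% = buffer negative control and 100% = Enniatin B positive control; higher means more Nile Red kept so more efflux inhibition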
NPR1 activator: GC-A (human) enzyme activation; P16066; HEK293 GC-A cells, cGMP TR-FRET, EC30 ANP; 0% at EC30 ANP, 100% saturating ANP; activation, % at 10 µM; hit rate 0.14% among 370,000; in the data active = activation above about 40%
NSD2 HMT inh: inhibitors of human histone methyltransferase NSD2; NSD2 peptide methylation, AlphaScreen, 120 min; hit rate 0.54% among 310,000; AID 743445; O96028; inhibition, % at 12.5 µM; in the data active = inhibition above about 50%
V-ATPase pHluor: regulators of yeast V-ATPase proton transport | S. cerevisiae, pHLuorin cytosolic pH fluorescence | response, % at 10 µM | hit rate 0.37% among 350,000 | AID 504577; in the data active = response mostly above about 7.3%, no sharp cut-off; inactive = mostly below about 5.4%; note: actives read high
NPR2 activator: GC-B (human) receptor activation; hit rate 0.11% among 370,000; activation, % at 10 µM; HEK293-GC-B cells, CNP EC30, cGMP TR-FRET; 0% at EC30 CNP, 100% saturating CNP; AID 1920062; P20594;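 active = activation at 10 µM reaching about 35% in either raw or pattern-adjusted values, limit read from the data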
Rce1 inhib: yeast Ras-converting enzyme inhibition; hit rate 0.27% among 290,000; AID 2563; yeast membranes, quenched prenylated peptide cleavage fluorescence; calls only;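 active = fall in fluorescence gain of 50% or more versus controls, with final raw signal at or below 3038400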;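 note: plate controls were neutral control wells for no effect and wells lacking membranes for full effect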
Target sequence (Q03530 whole entry, looked up): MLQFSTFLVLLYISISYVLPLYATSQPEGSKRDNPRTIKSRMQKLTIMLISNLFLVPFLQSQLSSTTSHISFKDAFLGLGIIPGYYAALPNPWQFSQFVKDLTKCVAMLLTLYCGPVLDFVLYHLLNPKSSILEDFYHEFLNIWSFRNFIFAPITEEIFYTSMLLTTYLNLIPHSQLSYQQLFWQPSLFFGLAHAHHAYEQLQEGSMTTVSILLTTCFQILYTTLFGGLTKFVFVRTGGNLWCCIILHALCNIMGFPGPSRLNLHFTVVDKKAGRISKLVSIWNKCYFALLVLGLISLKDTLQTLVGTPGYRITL
AlphaScreen art: interferes with AlphaScreen signal, flagging NSD2 false positives; shares compounds with NSD2 HMT inh; AlphaScreen artifact counterscreen, preloaded methylated H4 peptide; AC35, µM (highest dose often 10 µM), without a hit: at the top dose activity change, negative = signal loss; hit rate 9.4% among 1,500; AID 1053174; call rule not given here
Numbers without * were called inactive; i = inactive; . = no result shown. Sampled rows, rich in hits. Any-hit rate of the full collection: about 1.6%.

SMILES	Efflux pump mplx	NPR1 activator	NSD2 HMT inh	V-ATPase pHluor	NPR2 activator	Rce1 inhib	AlphaScreen art
COc1ccc(OC)c(S(=O)(=O)N2CCCC(C(=O)Nc3c(C)n(C)n(-c4ccccc4)c3=O)C2)c1 (stereo not given)	.	0	-1	.	-4	.	.
C=CCOC/C=C/C#CCN(Cc1ccc(OC)cc1OC)C(=O)Nc1ccccc1	.	-2	.	.	0	.	.
O=C1Nc2c(Cl)cccc2C1=O	.	-5	126*	.	-3	.	4%
N#Cc1c(SCC(=O)Nc2nncs2)sc2c(O)cc(=O)[nH]c12	0	2	111*	2	-2	.	-10%
CNCc1ccc(OCc2ccccc2)c(OC)c1	0	-2	53*	-4	-1	i	-1%
Cc1c(Br)c(=O)oc2c(Br)c(O)c(O)cc12	0	-1	111*	0	-4	i	-15%
Cc1nn(CCC(=O)NNC(=O)Nc2ccc(F)cc2)c(C)c1[N+](=O)[O-]	.	-5	-4	.	-4	.	.
CCN(CC)CCNS(=O)(=O)c1ccc2c3c(cccc13)C(=O)N2	0	6	55*	5	2	i	1%
COc1ccc2c(c1)Cc1sc(NC(=O)c3cccnc3)nc1-2	0	8	52*	-2	4	i	0%
CN1CCN(C(=O)c2ccccc2[N+](=O)[O-])CC1	0	3	-15	8	3	i	.
